Experimental data from the supplement of paper PMC5641865, “A screen for kinase inhibitors identifies antimicrobial imidazopyridine aminofurazans as specific inhibitors of the Listeria monocytogenes PASTA kinase PrkA” (The Journal of Biological Chemistry, 2017).
± gives the standard deviation of the averaged measurements.

Test system: Listeria monocytogenes 10403S
Assay: growth inhibition relative to ceftriaxone-alone control; higher = stronger potentiation of ceftriaxone growth inhibition
Details: 10 µM; ceftriaxone 1 ug/ml; 12 h
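Further: End-point A600 read in BHI broth at 37 °C with 2% DMSO, inhibition computed as (1 − OD with compound plus ceftriaxone ÷ OD with ceftriaxone only) × 100.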

Structure (SMILES) | growth inhibition [%]
Cc1cc(-c2ccccn2)cc(C)c1/C=C/c1cncc(-c2nn[nH]n2)c1 | -7.47 ± 9.6
FC(F)(F)c1cccc(-c2nn3ncccc3c2-c2ccnc(Nc3ccc4c(c3)OCCO4)n2)c1 | -5.79 ± 1.8
NS(=O)(=O)c1ccc(N/N=C2\C(=O)Nc3ccc(Cl)cc32)cc1 | -12.5 ± 11
Fc1ccc(-c2nn3ncccc3c2-c2ccnc(Nc3ccc4c(c3)OCCO4)n2)cc1 | -7.99 ± 5.2
[O-][S+]1CCN(Cc2ccc(-c3ccc4ncnc(Nc5ccc(OCc6ccccc6)c(Cl)c5)c4c3)o2)CC1 | 2.22 ± 6.4
CNC(=O)CN1CCC(Oc2cc3c(Nc4cccc(Cl)c4F)ncnc3cc2OC)CC1 | 0.347 ± 1.9
NS(=O)(=O)c1ccc(N/C=C2\C(=O)Nc3ccc4ncsc4c32)cc1 | -2.62 ± 4.2
CC(C)c1ccc(Nc2nccc(-c3cnn4ncccc34)n2)cc1 | -0.923 ± 0.22
